High-throughput results from PubChem.
Hits are enriched below; roughly 15% of the tested compounds scored in any of these assays.
RORg inh: qHTS for inhibitors of ROR gamma transcriptional activity; 310,000 compounds, 5.4% hits; Nuclear receptor ROR-gamma (Mus musculus), P51450; AID 2551, 2010; Drosophila S2 Gal4-RORgamma UAS-luciferase reporter, 20 h; Potency, µM (doses to about 53.6 µM), for inactives: at the highest dose activity change, negative = inhibition, actives largely listed as inhibitors; further: nearly all actives have a fitted effect of over 60% in size
Target sequence (P51450 whole entry, looked up, the tested form may be a part): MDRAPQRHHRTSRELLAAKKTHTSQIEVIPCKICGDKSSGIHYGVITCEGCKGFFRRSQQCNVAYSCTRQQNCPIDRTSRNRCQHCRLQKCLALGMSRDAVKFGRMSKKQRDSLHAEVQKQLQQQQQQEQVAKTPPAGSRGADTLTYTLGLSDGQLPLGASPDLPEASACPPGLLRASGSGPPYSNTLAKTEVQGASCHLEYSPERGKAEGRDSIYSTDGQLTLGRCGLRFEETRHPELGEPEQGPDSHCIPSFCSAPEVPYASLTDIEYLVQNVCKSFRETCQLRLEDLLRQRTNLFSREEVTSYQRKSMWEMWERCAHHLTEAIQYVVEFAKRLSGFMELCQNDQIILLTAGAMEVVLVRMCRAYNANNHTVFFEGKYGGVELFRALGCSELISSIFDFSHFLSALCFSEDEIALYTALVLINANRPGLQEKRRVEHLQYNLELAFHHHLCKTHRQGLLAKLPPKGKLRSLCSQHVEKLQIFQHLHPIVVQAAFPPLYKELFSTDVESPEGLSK
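Schneider cells (Drosophila), stable Gal4 DBD–ROR gamma + UAS-luc; 1 hr cmpd preincubation; Cu2+ induction 700 uM final; 20 hr ambient; luminescence.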
12-LOX inh: Primary qHTS assay for inhibitors of human arachidonate 12S-lipoxygenase (ALOX12): Round 2. Polyunsaturated fatty acid lipoxygenase ALOX12 (Homo sapiens), P18054. purified 12hLO, xylenol orange hydroperoxide absorbance. Potency, µM (doses to about 108 µM), without a hit: at the highest dose activity change, negative = inhibition, actives largely listed as inhibitors. 580,000 compounds, 1.1% hits
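Purified human 12hLO at 150 nM in 25 mM Hepes, 0.01% Triton X-100, pH 7.0, preincubated 15 min at room temperature with compound. Reaction started with 40 uM arachidonic acid, 30 min at room temperature. Hydroperoxide measured by Fe-xylenol orange, 573/405 nm absorbance ratio.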
VP16 counter: VP16 counterscreen qHTS for inhibitors of ROR gamma transcriptional activity | Drosophila S2 Gal4-VP16 UAS-luciferase, luminescence, 20 h | Potency, µM (top dose mostly 53.6 µM), inactives show top-dose activity, negative = inhibition, actives largely listed as inhibitors | 310,000 compounds, 3.5% hits | AID 2546, 2010;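 further: Gal4-VP16 expression switched on by copper sulfate through the metallothionein promoter; nearly all actives have a fitted effect of over 50% in size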
TDP1 cell noCPT: qHTS for Inhibitors of human tyrosyl-DNA phosphodiesterase 1 (TDP1): qHTS in cells in absence of CPT. DT40 Tdp1-/- hTDP1 cells, no CPT, ATP luminescence, 48 h. Potency, µM (highest dose often 46.2 µM), for the others: top-dose activity change, negative = growth inhibition, most hits filed as inhibitors. 420,000 compounds, 15% hits; further: nearly all actives have a fitted effect of over 55% in size
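Luminescent ATP content (CellTiter-Glo) served as the growth readout. Knockout chicken DT40 cells expressing human TDP1 were exposed to compounds without camptothecin for a minimum 48 hr at 37 °C.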
TDP1 cell CPT: qHTS for Inhibitors of human tyrosyl-DNA phosphodiesterase 1 (TDP1): qHTS in cells in presence of CPT. chicken DT40 Tdp1-/-;hTDP1 cells + 20 nM CPT, ATP luminescence, 48 h. Potency, µM (top dose mostly 46.2 µM), for inactives: at the top dose activity change, negative = growth inhibition, hits mostly inhibitors. 420,000 compounds, 12% hits. AID 686979, 2013; further: nearly all actives have a fitted effect of over 55% in size
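Cell growth measured by CellTiter-Glo luminescence after a minimum 48 h, 37 C compound exposure with 20 nM CPT in Tdp1-knockout DT40 cells stably expressing hTDP1, seeded 400/well; qHTS titration format.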
ELG1 repair inh: qHTS screen for small molecules that inhibit ELG1-dependent DNA repair in human embryonic kidney (HEK293T) cells expressing luciferase-tagged ELG1; HEK293T ELG1-luciferase reporter, luminescence, 16 h; DNA damage induced by 5-fluorouridine; Potency, µM (highest dose often 46.1 µM), inactives show at the top dose activity change, negative = inhibition, most hits filed as inhibitors; 330,000 compounds, 2.3% hits; AID 504467, 2011; further: nearly all actives have a fitted effect of over 55% in size
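5-Fluorouridine DNA damage + compound/DMSO, 2,000 cells/well, 16 h, 37 °C/5% CO2. ONE-Glo, 30 min RT, luminescence. Readout = decrease in reporter signal.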
An asterisk follows results filed as active; ? = inconclusive; . = no result shown; [ ] = another dose, or the depositor's remark. The call rests on the fitted dose curve; in most records, active means well fitted curve in the direction sought with a large enough effect; inconclusive means small, poorly fitted or top-dose-only effect, or another doubt; inactive means no such curve, though single readings can be large; an effect the other way counts as inactive or inconclusive. On the % scale 0 is the no-effect control and ±100 the full control effect; potency means the concentration at half of the fitted maximal effect.

SMILES	RORg inh	12-LOX inh	VP16 counter	TDP1 cell noCPT	TDP1 cell CPT	ELG1 repair inh
CCOc1ccc(NC(=S)N(CC)Cc2ccccc2)cc1	14µM*	.	0%	.	.	-25%
CCC(=O)n1nc(-c2ccc(OC)cc2)nc1SCc1ccccc1	.	-17%	.	.	.	.
COC(=O)C1=CN(c2cccc(OCc3ccccc3)c2)C(N)=C(C#N)C1c1ccccc1 (configuration not stated)	.	3%	.	?	?	.
COc1ccc(NC(=O)COc2ccccc2Cc2ccccc2)cc1S(N)(=O)=O	?	2%	?	15µM*	21µM*	6.5µM*
COc1ccc(-c2[nH]c3ccccc3c2SCCNC(=O)c2cc(OC)c(OC)c(OC)c2)cc1	.	-56%	.	3.7µM*	5.2µM*	.
CCOC1=C2[C@@H](CN(S(=O)(=O)c3ccc(C)cc3)[C@H]2c2cccc3ccccc23)[C@H]2C(=O)N(C)C(=O)[C@H]2C1	.	-24%	.	-1%	6%	.
CCO[C@@H]1OC(C(=O)N2CCCCCCC2)=C[C@H](c2ccc(C(F)(F)F)cc2)[C@H]1CCCO	26%	-5%	-16%	23µM*	?	2%
Cc1ccc2oc(N3CCCC4(CCC(=O)N(Cc5cccnc5)C4)C3)nc2c1 (configuration not stated)	.	54%	.	.	.	.
CCCCCCCCCCOC(=O)C[N+](C)(C)Cc1ccccc1	.	45µM*	.	.	.	.
COc1cc(C(=O)NC[C@@H]2CC[C@H]3C[C@@H]2C3(C)C)nc2ccccc12	.	38%[176 µM]	.	.	.	.
O=C(O)COc1ccc(-c2nccc3c2C(=O)N(Cc2c[nH]c4ccccc24)CC(COc2cccc(N4CCOCC4)c2)O3)cc1 (configuration not stated)	.	-1%	.	.	.	.
COc1cnc(-c2ccccn2)[nH]c1=O	-24%	0%	0%	2%	23%	?
CN(C)c1ncc2c(n1)C(C)(C(=O)NCCOc1ccccc1)CCC2 (configuration not stated)	.	4%[176 µM]	.	.	.	.
Cc1ccc(N/C=C/C(=O)c2ccccc2)cc1Br	?	-1%	?	?	-9%	?
CCOc1cc(C2CC(=O)Nc3cc4c(cc32)OCCO4)ccc1O (configuration not stated)	.	-14%	.	?	18µM*	.
O=C(Nc1ccccc1)c1ccc(NC2CCCCC2)c(S(=O)(=O)N2CCOCC2)c1	4%	6%	11%	?	?	15µM*
CC(=O)N(C)c1ccc(NC(=O)c2ccc3c(c2)nc(C)n3-c2ccccc2)cc1	.	9%	.	.	.	.
CCOc1ccc(NC(=O)c2ccc(S(=O)(=O)N(C)C)cc2)cc1	12%	-18%	28%	-21%	-23%	-9%
O=C(CNc1cc([N+](=O)[O-])ccc1NCCO)Nc1cccc(S(=O)(=O)N2CCCCC2)c1	.	347%	.	?	?	?
COc1ccc(NC(=O)Cn2c(C)cc3nc4n(c(=O)c32)CCCC4)cc1Cl	.	8%	.	.	.	.
CCOC(=O)c1ccc(N2CCN(c3ccccc3F)CC2)c(NC(=O)Nc2ccccc2)c1	7%	-15%	-18%	16µM*	16µM*	?
COc1cccc2cc(-c3ccnc(=S)[nH]3)oc12	2.8µM*	.	?	.	.	?
CCCCOc1cccc(-c2cc(C(=O)NNC(=S)NCC)c3ccccc3n2)c1	-40%	-29%	?	?	?	?
Cc1ccc(-c2nc3c4ccccc4ccn3c2Cc2ccccc2C(F)(F)F)cc1	.	-11%	.	16µM*	?	.
CCOC(=O)c1c(N)n(-c2cccc(OC)c2)c2nc3ccccc3nc12	.	-10%	.	.	.	.
SMILES	RORg inh	12-LOX inh	VP16 counter	TDP1 cell noCPT	TDP1 cell CPT	ELG1 repair inh
CCN(CC)S(=O)(=O)c1ccc(C(=O)NCCSc2c(-c3ccc(OC)cc3)[nH]c3ccccc23)cc1	.	10%	.	3.7µM*	7.3µM*	.
Cc1ccc(-c2ccc(/C=N/N3C(=O)C4C5C=CC(CC5)C4C3=O)o2)c([N+](=O)[O-])c1 (configuration not stated)	27%	-15%	-10%	?	18µM*	?
CCCCOc1cccc(C(=O)NC(=S)Nc2cccc(NC(=O)c3ccccc3Cl)c2)c1	?	11µM*	?	?	?	-23%
COc1ccccc1-c1nc2cc(Cl)ccc2c(=O)n1O	?	-31%	2.5µM*	-2%	-12%	4%
CCOC(=O)CC1C(=O)NCCN1C(=S)NC(=O)c1ccc(C)c(Br)c1 (configuration not stated)	.	?	.	5.2µM*	5.8µM*	.
Cc1cccc(CCNC(=O)C2CCCN(c3ncnc4c3nc3n4CCCCC3)C2)c1 (configuration not stated)	21%	-3%	5%	?	-18%	?
Oc1cc2cc(-c3csc(-c4ccc(F)cc4)n3)ccc2[nH]1	.	.	.	2.8µM*	1.1µM*	.
CC(=O)Nc1sc2c(c1C(c1cccc(Cl)c1)N1CCN(CCO)CC1)CCCC2 (configuration not stated)	-26%	49%	?	26µM*	16µM*	7%
COc1ccc(Br)c(C(=O)Nc2nc3ccccc3[nH]2)c1	-44%	-8%	5%	5.2µM*	-25%	?
C=CCn1c(-c2cnn(-c3ccccc3)c2N)n[nH]c1=S	?	?	21%	-10%	3%	?
Cc1ccc(Cl)cc1N1CCN(S(=O)(=O)c2c(C)[nH]c(C)c2C(=O)N2CCCCC2)CC1	10%	?	1%	?	16µM*	?
COc1ccccc1CN(Cc1ccccc1C)C(=O)[C@H]1CCC[C@H](O)C1	.	27%	.	.	.	.
Cc1ccc(S(=O)(=O)CCC(=O)N(CCCN2CCOCC2)c2nc3ccccc3s2)cc1	.	-17%	.	2.9µM*	2.3µM*	1%
COc1cccc(-c2ocnc2C(=O)Nc2ccc(C(C)C)cc2)c1	.	-21%	.	.	.	.
O=C(NC1CCCCCCC1)C1CCN(c2nc3ccccc3o2)CC1	-19%	-29%	.	16µM*	?	16µM*
Cc1ccc(-n2ncc3c(N4CCN(C)CC4)ncnc32)cc1Cl	.	-3%	.	21µM*	?	.
